Compound activity as filed in PubChem BioAssay.
Rows were chosen to be rich in hits. Some 2.4% of all compounds tested hit in one or more screens of this group.
TRHR ag: qHTS for Small Molecule Agonists and Allosteric Enhancers of Human TRH Receptor: Primary Screen for Agonists; 0.18% of 360,000 active; AID 493084, 2011; TRHR cells, calcium flux fluo-8, FDSS agonist mode; activation, % at 2 µM; in the data active = activation above about 30%; also: 0% is about no effect
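TRHR-expressing cells, plated overnight in medium with 10% serum, were loaded with fluo-8 calcium dye at room temperature. After a 10 s baseline, library compound was pin-added and calcium release was recorded kinetically (ex 480/em 530) as agonist response.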
GLP-1R inv ag: qHTS of GLP-1 Receptor Inverse Agonists (Inhibition Mode). Potency, µM (doses to about 38.3 µM), for inactives: at the top dose activity change, negative = inhibition, hits mostly inhibitors. HEK293 GLP-1R CRE-luciferase, luminescence, 24 h; GLP-1R form is constitutively active. 1.6% of 410,000 active. AID 624417, 2012. Glucagon-like peptide 1 receptor (Homo sapiens), P43220; also: potency is read from the fitted curve at half-maximal effect; % is scaled to controls: 0 for no effect and ±100 for the full control effect; nearly all actives have a fitted effect of over 55% in size
Target sequence (P43220 whole entry, looked up): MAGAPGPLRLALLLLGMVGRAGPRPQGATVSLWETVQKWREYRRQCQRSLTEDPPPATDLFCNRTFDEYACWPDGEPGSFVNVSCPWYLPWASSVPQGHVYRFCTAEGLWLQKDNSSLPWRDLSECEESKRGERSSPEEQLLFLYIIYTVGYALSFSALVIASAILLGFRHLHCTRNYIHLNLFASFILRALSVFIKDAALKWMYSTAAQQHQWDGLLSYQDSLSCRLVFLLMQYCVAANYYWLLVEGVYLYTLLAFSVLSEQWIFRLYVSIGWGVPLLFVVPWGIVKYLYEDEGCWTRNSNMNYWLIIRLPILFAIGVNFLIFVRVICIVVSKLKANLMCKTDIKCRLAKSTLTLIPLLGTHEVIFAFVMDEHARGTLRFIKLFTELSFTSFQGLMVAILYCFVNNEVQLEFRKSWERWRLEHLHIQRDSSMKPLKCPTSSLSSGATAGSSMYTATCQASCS
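Assay principle: reduced luminescence from a cAMP-responsive reporter in HEK293 cells co-expressing a constitutively active GLP-1R. Conditions: 24 hr compound incubation, 37 deg C, 5% CO2.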
TRHR enhancer: qHTS for Small Molecule Agonists and Allosteric Enhancers of Human TRH Receptor: Primary Screen for Enhancers. 0.66% of 360,000 active. TRHR cells, fluo-8 calcium fluorescence, EC20 TRH enhancement. enhancement, % at 2 µM. Thyrotropin-releasing hormone receptor (Homo sapiens), P34981; in the data active = enhancement above about 30%; also: 0% is about no effect
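TRHR-expressing cells loaded with fluo-8 calcium dye were read kinetically (ex 480/em 530) during compound addition, then stimulated with an EC20 of TRH (10 nM final). Enhancement of the Gq-mediated intracellular calcium response was scored.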
GLP-1R agonist: qHTS of GLP-1 Receptor Agonists; Glucagon-like peptide 1 receptor (Homo sapiens), P43220; HEK293 GLP-1R CRE-luciferase, luminescence, 4-6 h; cells express a hypersensitive GLP-1R form; Potency, µM (titrated, usually from 45.6 µM), inactives show at the highest dose activation, hits mostly activators; 0.007% of 380,000 active; AID 624172, 2012; also: potency is read from the fitted curve at half-maximal effect; % of control where 0% means no effect
PTHR1 agonist: qHTS for PTHR1 Agonists: Primary Screen; Potency, µM (titrated, usually from 115 µM), inactives show at the top dose activation, usual class: activators; AID 743266, 2014; 0.075% of 410,000 active; HEK293 GP2 PTHR1 cells, GloSensor cAMP luminescence, 1 h; also: potency is read from the fitted curve at half-maximal effect; nearly all actives have a fitted effect of over 55% in size
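HEK-293-derived GP2 cells expressing PTHR1 and a GloSensor cAMP reporter, 3,000/well, plated overnight, given luciferin plus IBMX (each 0.5 mM as added) for 1 h at 37 °C, then compound for 1 h at 37 °C. Luminescence was read after 15 min at room temperature.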
HEK293 tox: qHTS of GLP-1 Receptor Inverse Agonists: Cytotox Screen; HEK293 cAMP-luciferase reporter cells, luminescence, 24 h; 0.13% of 410,000 active; AID 624418, 2012; Potency, µM (top dose mostly 38.3 µM), without a hit: at the highest dose activity change, negative = inhibition, hits mostly inhibitors;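 also: loss of luciferase light is scored as toxicity; potency is read from the fitted curve at half-maximal effect; % is scaled to controls: 0 for no effect and ±100 for the full control effect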
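Step one: seed cells (200 cells/uL, DMEM with 10% Nu serum, 1% pen-strep). Step two: 12-hour incubation at 37 deg C. Step three: pin 23 nL compound, incubate 24 hr. Step four: add luciferase reagent, read luminescence 12 min later.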
* hit, by the source's call; i = inactive; u = inconclusive; x = no result given; [ ] = dose if it differs, or a comment. Unless noted, calls follow the shape of the dose curve; as a rule, active = well fitted curve in the direction sought with a large enough effect; inconclusive = small, poorly fitted or top-dose-only effect, or another doubt; inactive = no such curve, though single readings can be large; an effect the other way counts as inactive or inconclusive.

SMILES	TRHR ag	GLP-1R inv ag	TRHR enhancer	GLP-1R agonist	PTHR1 agonist	HEK293 tox
Cc1cc(C)nc(N/N=C/c2sccc2C)n1	-0.5	-1.9%	3.5	6.2%	i	-4.4%
CCN1c2ccccc2-c2nc(SCC(=O)NCc3ccc(Cl)cc3)ncc2S1(=O)=O	0.4	u	-3.8	x	i	4.8%
Cc1cc(C(=O)NNC(=S)NCc2ccccc2)cs1	-0.4	-2.7%	0.9	7.2%	-20.9%	-12.8%
Cc1ccc(S(=O)(=O)N(CC(O)Cn2c3ccccc3c3ccccc32)c2cccc(C(=O)N(C)C)c2)cc1 (stereo not given)	-0.6	u	-2.7	-4.2%	i	-16.8%
O=C(CCn1c(=O)[nH]c2ccccc2c1=O)N1CCN(c2cccc(C(F)(F)F)c2)CC1	-0.5	u	2.7	-0.4%	-96.0%	-11.1%
Cc1ccc(-c2nnn(CC(=O)N(CCN3CCOCC3)C(C(=O)NC(C)(C)C)c3ccc(C)o3)n2)cc1 (stereo not given)	-0.1	12.0%	36.6*	9.0%	i	-2.3%
S=C(NCCCN1CCOCC1)N1CCN(c2nc(-c3ccc(Cl)cc3)cs2)CC1	0.0	3.55µM*	-4.0	-6.4%	-28.9%	u
O=C(COC(=O)c1ccc2[nH]c3c(c2c1)CCCC3)Nc1ccccc1Cl	2.0	10.7%	0.1	2.5%	i	-3.5%
CC(C)(C)OC(=O)N(Cc1ccccc1)Cc1ccccc1OCc1ccc(NC(=O)C2CCC2)cc1	x	2.82µM*	x	-1.8%	-21.7%	-17.8%
Cc1ccc(S(=O)(=O)N(C)c2ccc(OCC(=O)NCC3(N(C)C)CCCCC3)cc2)cc1	-1.1	11.2µM*	-1.9	0.1%	i	-0.3%
CNC(=S)N/N=C(\C)c1ccc(C)c(C)c1	0.3	3.55µM*	2.8	11.6%	i	u
Cc1cc2c(c(C)c1CCO)C(=O)[C@H](C)C2	x	4.4%	x	5.6%	-8.4%	2.7%
O=C(NC(=S)Nc1ccc(O)cc1)c1cncc(Br)c1	x	9.9%	x	3.2%	-1.6%	3.0%
CCCn1c2ccccc2c2cnn(CC(=O)NCCc3ccccc3)c(=O)c21	-1.0	-4.4%	-1.8	x	-63.4%	8.4%
CC(C)(C)c1ccc(/C=N/OCC(=O)NCc2ccccc2)cc1	-0.7	8.91µM*	1.3	15.3%	-9.3%	19.9%
Cc1ccc(-n2cccn2)c(CN2CCCC(C(=O)c3sccc3C)C2)c1 (stereo not given)	1.9	u	-8.9	4.0%	i	11.2µM*
Cc1ccc(S(=O)(=O)/N=C2/NC(=O)/C(=C/c3ccc(Br)o3)S2)cc1	-0.4	27.5%	-4.2	3.6%	-72.4%	9.1%
COc1ccc(-n2c(-c3ccccc3F)nc3c(cnn3-c3ccc(C)cc3)c2=O)cc1	0.7	7.08µM*	7.6	x	i	2.2%
CCN(c1ccccc1)S(=O)(=O)c1ccc(Cl)c(NC(=O)CN2CCCCCC2)c1	1.2	1.58µM*	2.5	21.3%	-27.2%	-0.3%
COc1ccccc1CNC(=O)COC(=O)Cc1cccc(F)c1	-0.6	2.1%	-4.4	-1.8%	u	3.1%
CC(=O)c1ccc(OCc2cc(C(=O)N(C)CCN3CCOCC3)no2)cc1	-0.1	30.5%	6.0	-1.2%	i	-10.2%
O=C(c1ccc2c(c1)N(Cc1ccc(Cl)cc1)C(=O)c1ccccc1S2(=O)=O)N1CCOCC1	0.3	13.3%	-6.1	2.8%	i	-2.5%
C=C(C)C1CC=C(C)/C(=N/Nc2ccccc2[N+](=O)[O-])C1 (stereo not given)	0.1	-1.3%	2.7	8.5%	i	-15.1%
Clc1cccc(-c2nc(NCCCN3CCOCC3)c3ccccc3n2)c1	1.5	10µM*	-1.7	2.7%	i	-7.6%
O=C(NCCN1CCC(n2c(=O)[nH]c3ccccc32)CC1)c1ccc(F)cc1F	x	3.4%	x	-1.2%	-42.1%	-4.4%
SMILES	TRHR ag	GLP-1R inv ag	TRHR enhancer	GLP-1R agonist	PTHR1 agonist	HEK293 tox
CCCn1c2ccccc2c2cnn(CC(=O)NCCc3ccc(S(N)(=O)=O)cc3)c(=O)c21	40.3*	26.6%	-3.1	x	i	-4.9%
O=C1CSC(=S)N1/N=C/c1cc(Br)c(O)c(Br)c1	160.1*	-14.9%	31.7*	-0.5%	-21.2%	-27.4%
C=C(C)CNC(=S)N/N=C1\CCCCc2ccccc21	-0.9	u	1.0	22.7%	-3.2%	3.98µM*
Cc1cc2nc3n(c2cc1C)CC1CC(C(=O)NCc2ccccc2)N(C)C31 (stereo not given)	0.1	13.0%	4.6	1.8%	-26.8%	12.2%
CCc1ccccc1-n1nnc(-c2nsc(NC(=O)c3ccc(C)c(C)c3)n2)c1C	33.6*	1.12µM*	-5.8	x	-30.9%	0.2%
CCOC(=O)CN1CC23C=CC(O2)C(C(=O)O)C3C1=O (stereo not given)	2.4	2.2%	2.7	-6.5%	i	3.3%
CCOC(=O)c1cnc2ccc(OCC)cc2c1N1CCN(c2ccccc2)CC1	0.3	8.91µM*	7.3	0.4%	-0.6%[57.5 µM]	-23.5%
O.O.O.O.O.O.O.O=S(=O)([O-])[O-].[Co+2]	x	x	x	4.9%	x	x
CCNC(=S)N(Cc1cc2cc(C)c(C)cc2[nH]c1=O)C1CCCC1	-0.3	u	-1.1	18.6%	i	9.6%
CCN1CCN(c2ccc(NC(=O)c3ccc4c(c3)OCCO4)cc2C)CC1	-0.3	6.31µM*	-11.6	6.6%	-18.8%	-4.7%
CCCc1[nH]c2ccc(C#N)cc2c1CCC	3.7	10µM*	-11.9	-1.6%	-9.8%	u
CCCN(CCC)CCCNC(=O)c1cn(CC)c2ccc(S(=O)(=O)N3CCc4ccccc4C3)cc2c1=O	-0.2	u	-3.0	5.1%	i	-4.1%
O=C(NCCCN1CCCC1)c1ccc2c(c1)N(Cc1ccccc1)CCS2	0.5	u	17.7	3.4%	-21.2%	4.47µM*
C=C(C)c1cccc(C(C)(C)NC(=O)Nc2nnc(C(C)C)s2)c1	-0.1	10µM*	0.6	9.3%	i	7.9%
C/C=C/c1ccc(OCC(O)CN2CCCCC2CC)c(OC)c1 (stereo not given)	0.1	12.6µM*	13.3	-0.9%	i	1.4%
CCN1CCN(C(=O)c2cnn3c(C(F)F)cc(-c4ccc(C)cc4)nc23)CC1	-0.3	u	3.8	8.9%	-23.6%	5.9%
O=C1N/C(=N\S(=O)(=O)Cc2ccccc2)S/C1=C/c1cc([N+](=O)[O-])ccc1O	102.2*	-4.0%	48.9*	-3.0%	i	1.2%
